# From PMC12136788
# Positions count from the first letter of the chain named. In all, about 24,000 sequences were measured (“enrichment r”: median about 0.99, highest 2% from about 3.7 on). Many of the other results were omitted from the sample, so the highest values are more common in it than they were.
# T1: UNK ZnF1-3 (human, UniProt Q9C0B0 31-174)
# T1 sequence: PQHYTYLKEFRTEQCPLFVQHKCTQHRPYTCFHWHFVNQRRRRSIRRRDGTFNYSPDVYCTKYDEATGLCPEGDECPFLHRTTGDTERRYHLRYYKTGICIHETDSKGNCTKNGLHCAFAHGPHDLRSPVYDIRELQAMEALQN
# B1: chr2:42509997:42509998:+_ENSG00000143924_ENST00000318522|hu_mus|hu_hu_hu_mus_True|28_48 (ssRNA)
# RNA: GGGAGUUCUACAGUCCGACGAUCUCGCUGAGUCCUCUCCUCAUAAUUAAACAGGACUACCACUGAGGCGAUAAAAUAAACUAUCUCCCCGGUCGGAAGCAGGUAUACAUUAGCUCUACAGUCCUUUCCUCGAUAACCGUAUACCAACAGAGGAUUGAGCAUCA
# B2: chr3:108363203:108363204:-_ENSMUSG00000068732_ENSMUST00000090546|mus_hu|FALSE|FALSE (ssRNA)
# RNA: GGGAGUUCUACAGUCCGACGAUCCCAGGUUUUGAGACGAGGUACUUUCUUGAAGUAGGCACAGGUGCAAACAAAGAGCAAACCAAACACCAGAAUCCCAUCCAAGGAGUACACGUUCGUCAUGGCGGCUGGCCCUGGACCUGGCAACAGAGGAUUGAGCAUCA
# B3: chr2:216981417:216981418:+_ENSG00000079246_ENST00000392132|hu_hu|hu_hu_hu_mus_True|48_58 (ssRNA)
# RNA: GGGAGUUCUACAGUCCGACGAUCCUGAUACUGGUCCUUGCCAGCAAGGGCAUUAUCAGUGCCAUCUGUGCCAUAGAGGACUAAAGCAAUCUCAUCCUUGCUCUCCGAAAAUACCUGUCGUUGGACAAACAUAGUCAUCACUUUCAACAGAGGAUUGAGCAUCA
# B4: 91404753_91404873_2338_CDS_ENSG00000122482_ENST00000337393|human|control|control (ssRNA)
# RNA: GGGAGUUCUACAGUCCGACGAUCAGGUUUUUGGUCAACGCUGCUUUUAAUUGUAACAUUCUUAUGAGGAGAGCUGUUUUGAUUGCACAUGUUUACACCUGAUUGGGCAAUGCUUUUCCGAGCUUUCUGUAUUCUGUGUGGCCGCAACAGAGGAUUGAGCAUCA
# B5: chr2:153593888:153593889:+_ENSMUSG00000027479_ENSMUST00000028981|mus_mus|FALSE|FALSE (ssRNA)
# RNA: GGGAGUUCUACAGUCCGACGAUCCUCAGUAGUGGGUAACACAUUUUGCAGAGUUCGCCAAACAAAGGAAUUGAAUAGGCUAUGGGUAAAGCAAUUGAGGGAGAAUUAAGGAAUGAAGUAUUUUAAAUAUUAAUAUUUCAGUCACAACAGAGGAUUGAGCAUCA
# B6: 77768493_77775406_9844_CDS_ENSG00000091656_ENST00000521891|human|control|control (ssRNA)
# RNA: GGGAGUUCUACAGUCCGACGAUCACUGCUGAGAGACAGGGCAGGAGACGAAGUAGCUGAAGUAGGAAACCCAAGCAUGCCUGCACCGGGAGGUGUUAAAGUGUUUGAAUUUUGUGGAAAUCCCGGCAAGGAGGAUGGACCGUUCAACAGAGGAUUGAGCAUCA
# B7: chr2:153593888:153593889:+_ENSMUSG00000027479_ENSMUST00000028981|mus_hu|FALSE|FALSE (ssRNA)
# RNA: GGGAGUUCUACAGUCCGACGAUCAGUAGUGGGUGAGACACAUUUUGCAGAAUCCUGCCAAACAAAGGAACUGAAUAGGCUGUGGGCAAAGCAAAUGAGGGAGAGUUAAGGAAUGAAGUAUUUUAAAUAUUAAUAAUUAAUUCACAACAGAGGAUUGAGCAUCA
# B8: chr6:39351226:39351227:-_ENSMUSG00000029922_ENSMUST00000031985|mus_hu|FALSE|FALSE (ssRNA)
# RNA: GGGAGUUCUACAGUCCGACGAUCGACAAAGUUAGAUGUGAUCCGGCAUUCUGGGCAGGACUUUAUGAUCUUGCUCUCAAAUUGCUUAGCACUCCUCCACUUGCGAAUGCACUUGAGACAGUAGGUGUGGUUGCAGUUGGAGAGCAACAGAGGAUUGAGCAUCA
# B9: chr3:54535082:54535083:-_ENSMUSG00000027752_ENSMUST00000029316|mus_mus|FALSE|FALSE (ssRNA)
# RNA: GGGAGUUCUACAGUCCGACGAUCGCAGGCAUCCAAAAUGUUCCCAUCGUAGUCUAGACAAAUGAGGUCACAGUAUAGAACCCAAGCAAGCUUGCCUGGAGAAAUGCAUAAAUCCUCUUUCUUAAUCACCUGUGAGUUGUCAACCAACAGAGGAUUGAGCAUCA
# B10: chr4:144447494:144447495:+_ENSG00000153147_ENST00000283131|hu_hu|motif|central (ssRNA)
# RNA: GGGAGUUCUACAGUCCGACGAUCCCAGUUGUGUAAUGUAGACUUAGGAACCAAAACCAUAUGAGGCCCAGGAAUGUUUCGGUAAUGUUUCAUGUACCCAAGAAGAGAAAUUGUUUGAAGAGUCUUUCCUAGGCCCAUUUCAUCCAACAGAGGAUUGAGCAUCA
# B11: chr4:124323795:124323796:+_ENSG00000164056_ENST00000339241|hu_hu|motif|central (ssRNA)
# RNA: GGGAGUUCUACAGUCCGACGAUCCCAUGAGUUAGACCUUGGCAACAGGGGAAGAGAAGGUGGGAAACAGGGAAAAAUUCGGAAGAAAACAAAAACAAAAACAAAAACAAAAAACAGCCACAACUUGAAAGCUAAAAGUUCAGGCAACAGAGGAUUGAGCAUCA
# B12: chr4:124323795:124323796:+_ENSG00000164056_ENST00000339241|hu_hu|FALSE|FALSE (ssRNA)
# RNA: B11 RNA with G80U, G81A
# B13: chr15:103023242:103023243:-_ENSMUSG00000009575_ENSMUST00000118152|mus_hu|FALSE|FALSE (ssRNA)
# RNA: GGGAGUUCUACAGUCCGACGAUCAACAUCUGAACUAGCAGCUUUGAUGAGGGGUGGGGGGCAGAAAAUUUGCCGAGUCACUAAGUAGUUCCAGUCUUGGAGACAGCUCAGUGAGGACCAAAGCCUGUGUGUCAGGCUUAAACUCAACAGAGGAUUGAGCAUCA
# B14: chr7:116176368:116176369:+_ENSMUSG00000031028_ENSMUST00000033341|mus_hu|FALSE|FALSE (ssRNA)
# RNA: GGGAGUUCUACAGUCCGACGAUCAGACACACACAUACACAGACGGACACAGAGCACCUUGGAGCCAGAAGGAAAGGAAAGCUAGACUUGGAGAAGAGUUGGGGAAGUGAACUUCACCACUCUGCAGAAUUGUUCUGGGGCAGACAACAGAGGAUUGAGCAUCA
# B15: chr4:99801976:99801977:-_ENSG00000151247_ENST00000280892|hu_hu|motif|central (ssRNA)
# RNA: GGGAGUUCUACAGUCCGACGAUCAACACAUUUAUGGAUUCUGGGGAUGUGUACUGUAAUUCUUUGAUUGGGAUAGUGGAAACUCGGGCCAAAAAAAAAAAAAAAAAUGAACACAGAAGUACAAGACAAAGGCGAAUGAGACUUCAACAGAGGAUUGAGCAUCA
# B16: chrX:7701523:7701524:-_ENSMUSG00000031166_ENSMUST00000033506|mus_mus|FALSE|FALSE (ssRNA)
# RNA: GGGAGUUCUACAGUCCGACGAUCCAGGCAAGUGUGGGGUCCACCCAAACAGUAGCUGCCAAUGUUGGGGAGUUUGACAACCUAACCUGGUGAAAGCCCCGUGGUUGAACUUAACAUUCUGCACCUAAUUUCCCUACUGCUGUCCAACAGAGGAUUGAGCAUCA
# B17: 36153137_36166621_529_CDS_ENSG00000145604_ENST00000274255|human|control|control (ssRNA)
# RNA: GGGAGUUCUACAGUCCGACGAUCCGCUAGGCGAUACCACCUCUUACAAACACCAGAGACCUUUAGCAGCUCAGGGAGGCACAGACAGGAAAAGAUUCCCAAGAGCAGCUCAUCCGGAAGGGAGUCCCAUGAAACACCUGGAAACAACAGAGGAUUGAGCAUCA
# B18: chr2:69570450:69570451:+_ENSMUSG00000042133_ENSMUST00000090858|mus_hu|FALSE|FALSE (ssRNA)
# RNA: GGGAGUUCUACAGUCCGACGAUCACAAAGACAACGAAAGUUCUCGCAUGUUUUGGGGCACACAUCAGAAAAUAAUUCAAAGACAACUCUUCCAGCAGGUUGAUUGUUAAUGGCAAUGUCAAAAAAACAUCGAGGACGUUGAACCAACAGAGGAUUGAGCAUCA
# B19: chr11:75578338:75578339:+_ENSMUSG00000020849_ENSMUST00000067664|perfect_dup|motif|central (ssRNA)
# RNA: GGGAGUUCUACAGUCCGACGAUCAAAGGGGAGGGGAGAAAAAAAAAAAAGAAAAAGAAAGAAAAACAACAGGGCAGGAACCGGAAUUCUGAGACCAAAUGUGAAAGUCAAAUUUGGUGGUUCUCAGUGACAAUGGGGAACUUCCAACAGAGGAUUGAGCAUCA
# B20: 18505133_18505253_973_CDS_ENSG00000101310_ENST00000262544|human|control|control (ssRNA)
# RNA: GGGAGUUCUACAGUCCGACGAUCUUCACAGCUUAGCUCAUGAACCUGCACCAUCCUUCCAAAUGUGAUCAGACCCACCAGAGCAUCUGGAGGAAGAAGACUCAGGGACAUCUGCAGGGACUCUUUGAGUGCUUGAAGGUCAUCCAACAGAGGAUUGAGCAUCA
# B21: chr11:75578338:75578339:+_ENSMUSG00000020849_ENSMUST00000067664|perfect_dup|FALSE|FALSE (ssRNA)
# RNA: B19 RNA with G82U, G83A
# B22: chr7:135839593:135839594:+_ENSMUSG00000042105_ENSMUST00000151237|mus_hu|FALSE|FALSE (ssRNA)
# RNA: GGGAGUUCUACAGUCCGACGAUCAGAAUCAGUCACUUCAACAGAGUAAAGCUCUAAAGACACCAGACGAACCAAUACUUGUUGGAAUAUGCCAUACAACUUUCUUACUGUGGGGAUUACAGGGGCAGCCCUGGUUCUGUGUGGCAACAGAGGAUUGAGCAUCA
# Molecular target: T1, UNK ZnF1-3
# Test: nsRBNS (natural sequence RNA bind-n-seq); RBNS binding buffer (assumed for nsRBNS): 25 mM Tris pH 7.5, 150 mM KCl, 3 mM MgCl2, 0.01% Triton X-100, 500 ug/ml BSA, 20 U/ml SUPERase-In, 4 C; UNK is unkempt and MSI1 is Musashi-1; names of the RNAs are library labels; protein concentration not given here; high values mean tight binding
row,Binder,binding signal [enrichment R]
1,B1,1.03
2,B2,1.56
3,B3,0.722
4,B4,0.646
5,B5,2.24
6,B6,1.52
7,B7,4.38
8,B8,0.754
9,B9,1.32
10,B10,1
11,B11,3.58
12,B12,4.13
13,B13,1.22
14,B14,3.99
15,B15,3.29
16,B16,1.26
17,B17,1.46
18,B18,1.49
19,B19,5.06
20,B20,1.32
21,B21,4.7
22,B22,1.69
